From PubChem
Hits are enriched below; roughly 13% of the tested compounds scored in any of these assays.
USP7 block = blocks human USP7 ubiquitin-rhodamine cleavage; inhibition, % at 20 µM; AID 1645854; Q93009; 0.3% of 47,000 active; purified USP7, Ub-rhodamine cleavage fluorescence
USP30 block = human USP30 deubiquitinase inhibition; Q70CQ3; purified USP30, Ub-rhodamine cleavage fluorescence; inhibition, % at 25 µM; 5.3% of 47,000 active
USP17 block = blocks human USP17 ubiquitin-rhodamine cleavage. purified USP17, Ub-rhodamine cleavage fluorescence, 3 h. 6.5% of 47,000 active. A8MUK1. inhibition, % at 50 µM
Target sequence (A8MUK1 whole entry, looked up): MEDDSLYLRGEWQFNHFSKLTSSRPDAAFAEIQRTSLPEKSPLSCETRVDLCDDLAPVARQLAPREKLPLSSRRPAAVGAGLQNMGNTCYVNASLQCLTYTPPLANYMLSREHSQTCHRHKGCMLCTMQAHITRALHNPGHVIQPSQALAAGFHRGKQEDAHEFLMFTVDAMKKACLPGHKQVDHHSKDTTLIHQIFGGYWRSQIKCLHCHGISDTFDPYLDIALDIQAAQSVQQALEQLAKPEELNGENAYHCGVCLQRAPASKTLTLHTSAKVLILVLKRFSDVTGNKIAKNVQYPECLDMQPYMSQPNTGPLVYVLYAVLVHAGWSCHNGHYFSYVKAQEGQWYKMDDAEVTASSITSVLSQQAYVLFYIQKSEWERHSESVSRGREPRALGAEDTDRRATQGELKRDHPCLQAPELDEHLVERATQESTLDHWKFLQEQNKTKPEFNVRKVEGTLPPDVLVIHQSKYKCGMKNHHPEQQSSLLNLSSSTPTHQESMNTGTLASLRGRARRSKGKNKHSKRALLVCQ
USP8 block = human USP8 deubiquitinase inhibition. P40818. purified USP8, Ub-rhodamine cleavage fluorescence, 30 min. inhibition, % at 20 µM. 4.2% of 47,000 active. AID 1645853
UCHL1 inh = inhibitors of human UCHL1 deubiquitinase; purified UCHL1, Ub-rhodamine cleavage fluorescence; 0.2% of 47,000 active; P09936; inhibition, % at 20 µM
USP10 block = blocks human USP10 ubiquitin-rhodamine cleavage; 1.1% of 47,000 active; purified USP10, Ub-rhodamine fluorescence, 60 min; inhibition, % at 20 µM; Q14694
An asterisk follows results filed as active; x = no result shown. Rule as the data show it: active = inhibition above about 30%; inactive = the rest.

SMILES	USP7 block	USP30 block	USP17 block	USP8 block	UCHL1 inh	USP10 block
Cn1cncc1C(=O)N1CCCN(c2cc(-c3cccc4ncccc34)ncn2)CC1	3.1	-7.7	-2.5	0.3	0.1	-4.6
CC1=C(C(=O)Nc2ccccc2C)C(c2cccs2)n2ncnc2N1 (configuration not stated)	-8.2	9.1	-3.1	0.2	-4.8	1.4
CC(=O)Nc1ccc(NC(=O)C2(c3ccc(Cl)cc3)CCC2)cc1	-6.4	15.8	45.1*	-0.7	-1.0	0.8
Cc1ccc(C)c(NC(=O)CCc2c(C)nn(-c3cc(N(C)C)ncn3)c2C)c1	2.3	30.6*	17.3	-31.6	0.4	3.7
O=C(Nc1ccc2c(c1)OCO2)c1noc2c1CCc1sccc1-2	4.6	-22.2	12.3	52.8*	-0.3	17.3
Cc1sc2ncnc(OCc3ccc(F)cc3Cl)c2c1C	-22.2	-4.9	14.0	20.2	0.4	-6.8
O=C(O)CC(NC(=O)CSc1ccccc1)c1ccc(Cl)cc1 (configuration not stated)	-0.1	26.2	13.2	-20.3	4.4	-0.3
CCC1=NN2C(=N)/C(=C/c3c(C)n(CCOc4ccc(C)c(C)c4)c4ccccc34)C(=O)N=C2S1	-0.1	-146.9	-40.4	-31.2	-9.5	-6.6
Cn1nccc1-c1cncc(CC2CCN(S(C)(=O)=O)CC2)n1	2.7	21.3	8.0	1.6	-0.4	-1.0
O=C(CN1CCN(c2nccn2-c2ccccc2F)CC1)Nc1ccccc1	-6.2	-29.8	-19.1	-6.8	-2.8	-2.0
Cc1cccc(C(=O)Nc2cc3c4c(c2)CC(=O)N4CCC3)c1	0.1	-22.3	-4.9	38.9*	0.7	-2.1
O=C1CC(c2ccco2)Cc2[nH]c(=O)c(-c3nc(-c4ccc(Cl)cc4)cs3)cc21 (configuration not stated)	40.7*	-336.9	6.3	34.0*	13.1	-10.3
COc1cc(CC(=O)OCc2cc(=O)oc3cc(C)ccc23)cc(OC)c1OC	-1.6	6.1	4.2	0.8	3.4	-1.6
CCC[C@H]1O[C@@H]2CC(=O)O[C@@H]2C2=C1C(=O)c1c(O)cccc1C2=O	-39.7	-19.5	84.0*	-6.8	14.3	-14.2
O=C(Cn1cnc2ccccc2c1=O)NC1CCCC1	1.0	-8.0	-0.9	-5.2	-1.6	-2.4
Cc1ccc(C(=O)Nc2ncnc3oc(-c4ccccc4)c(-c4ccccc4)c23)cc1	7.1	9.6	25.4	61.0*	7.2	7.6
CCC(C)NC(=O)Cn1c(=O)n(-c2ccccc2)c(=O)c2ccc(C(=O)NCc3ccco3)cc21 (configuration not stated)	-4.5	73.2*	16.5	25.2	3.6	7.0
CC(=O)Nc1nc2n(n1)C(c1ccccc1)CC(=O)N2 (configuration not stated)	0.7	-3.9	-4.9	3.0	-1.1	4.6
Cc1ccc(NC(=O)COc2ccccc2/C=C2/NC(=O)N(Cc3ccc(F)cc3)C2=O)cc1	12.6	45.2*	29.0	24.2	0.8	36.1*
O=C(COc1ccccc1F)N1CCSc2ccc(Cl)cc21	-3.8	34.2*	31.5*	14.6	5.3	8.3
CC1=C(C(=O)Nc2c(C)cc(C)cc2C)C2(CCC(C)CC2)OC1=O (configuration not stated)	-6.0	-13.8	34.3*	-10.3	-2.2	-0.7
C=C1Nc2ccccc2C(=O)N1c1cccc(NC(=O)c2ccc(OC)cc2)c1	4.3	-7.5	-3.0	0.1	1.7	1.8
COc1cccc(/C=C/c2nc3ccccc3c(=O)n2-c2cc(C)cc(C)c2)c1OC	3.7	14.1	7.6	12.6	3.5	3.1
O=C(O)C(Cc1ccccc1)NS(=O)(=O)c1ccc2c(c1)OCCO2 (configuration not stated)	-5.3	0.5	-7.7	-15.7	-6.3	-7.7
Cc1sc(NC(=O)CN(C)C2CCCCC2)nc1-c1ccc2c(c1)CCN2C(=O)c1ccccc1F	-30.4	-37.7	15.5	38.0*	-4.9	-3.1
SMILES	USP7 block	USP30 block	USP17 block	USP8 block	UCHL1 inh	USP10 block
COc1cccc(CN2CC(=O)N3CCc4c([nH]c5ccccc45)[C@@]3(C)C2=O)c1	-25.3	-0.1	14.3	13.2	5.9	-1.4
COc1cc2ncn(CC(=O)N[C@@H](Cc3ccccc3)C(=O)O)c(=O)c2cc1OC	4.2	-0.2	-9.0	-31.9	-0.3	-1.1
O=C(CC1CCCC1)N1C[C@H](OCc2ccncc2)[C@H]2OCCC[C@H]21	-10.3	7.5	-14.0	-96.3	-1.4	0.5
Cc1nn(C)cc1NC(=O)Nc1ccc(F)cc1	3.7	30.5*	11.5	7.3	1.4	0.5
O=C(CC(=O)c1c(F)cccc1F)c1ccccc1O	-5.2	30.1*	25.6	26.1	1.1	2.9
O=C(Cc1cc(-c2ccccc2)on1)NCc1ccc(Cl)cc1	16.2	15.9	4.5	35.8*	0.4	11.5
Cc1ccc(NC(=O)Cc2nc(-c3cccnc3)n[nH]2)c(C)c1	0.4	-56.9	x	-7.5	-3.8	-8.6
CSC1[C@H]2C(=O)N(C)[C@@H](C(C)C)C(=O)OC[C@@H](NC(=O)c3cnc4ccccc4n3)C(=O)N[C@@H](C)C(=O)N(C)[C@@H](CS1=O)C(=O)N(C)[C@@H](C(C)C)C(=O)OC[C@@H](NC(=O)c1cnc3ccccc3n1)C(=O)N[C@@H](C)C(=O)N2C (some centres not stated)	-5.2	-23.9	-8.2	-20.3	-7.2	-3.7
O=C(Cc1ccccc1)N1CCC(c2nc3c(nnn3Cc3ccc(F)cc3)c(=O)[nH]2)CC1	-14.3	31.2*	3.1	19.8	4.3	12.6
CC(=O)Nc1cc2cc(-n3cccc3)ccc2oc1=O	9.8	-7.2	59.1*	26.8	7.8	6.7
CC(C)c1ccc(NC(=O)Cn2cnc3scc(-c4ccc5c(c4)CCCC5)c3c2=O)cc1	7.6	-52.5	-0.4	19.0	-2.1	-4.9
Nc1ncnc(SCc2c(Cl)cccc2Cl)n1	5.0	3.9	-3.9	2.3	-2.2	9.8
COc1ccc(-c2cc3nc(C4CCN(C(=O)OC(C)(C)C)CC4)c(C(=O)Nc4ccc(C)c(Cl)c4)cn3n2)cc1	3.6	-16.0	2.4	5.8	-5.4	15.7
Cc1cccc(NC(=O)c2cc3ccccc3c(=O)s2)c1	25.7	x	69.2*	32.8*	19.3	18.1
Cc1ccc(OCc2nc3ccccc3n2Cc2ccc(F)cc2)cc1	-62.3	2.7	34.0*	3.7	0.4	11.9
CCC(=O)Nc1nc2cc(NC(=O)Nc3ccc(C)cc3)ccc2s1	18.6	42.2*	22.4	46.6*	0.4	30.0*
CCN1CCN(c2ccc(C(=O)OC)cc2NC(=O)/C=C/c2cc(Br)ccc2OC)CC1	12.9	-3.5	4.1	14.1	7.8	2.4
Cc1cc(CN2CCCC(c3ccc4cn[nH]c4n3)C2)no1 (configuration not stated)	12.5	3.2	-1.6	-44.7	5.6	2.5
C[C@H](NC(=O)Cc1ccccc1F)c1nc2cc(-c3ccccc3F)ncn2n1	5.6	63.9*	42.5*	39.1*	2.2	40.2*
CCN1CCCn2cc(S(=O)(=O)Nc3ccccc3)cc2C1=O	-0.3	-20.3	-10.3	-0.2	-5.2	-0.5
COc1ccc(-c2cn3c(-c4ccccc4)c(-c4ccccc4)nc3n2-c2ccccc2)cc1	2.4	37.1*	47.7*	80.4*	0.5	3.9
CC1(C)C(=O)CC[C@@]2(C)C1CC[C@]1(C)C2CC[C@@H]2[C@H]3[C@H]4OC[C@@]3(CCC4(C)C)CC[C@]21C (some centres not stated)	10.9	30.5*	13.4	25.0	6.1	0.4
